This is an account of results in PubChem BioAssay (NCATS).

Inconclusive results are not listed. Calls of active or inactive are those of the source. The call rests on the fitted dose curve; in most records, active means well fitted curve in the direction sought with a large enough effect; inconclusive means small, poorly fitted or top-dose-only effect, or another doubt; inactive means no such curve, though single readings can be large; an effect the other way counts as inactive or inconclusive.

Assay [1] addresses Aldehyde dehydrogenase, mitochondrial (Homo sapiens) (UniProt P05091). As to the kind of experiment: qHTS for Inhibitors of the Aldehyde Dehydrogenase Family (ALDH2) Primary screen (AID 2061308). Further: nearly all actives have a fitted effect of over 55% in size.
Assay [2] deals with Retinaldehyde dehydrogenase 3 (Homo sapiens) (UniProt P47895). The assay is described as follows: qHTS for Inhibitors of the Aldehyde Dehydrogenase Family (ALDH1A3) Confirmatory screens (AID 2061311). Further: nearly all actives have a fitted effect of over 60% in size. Further: potency means the concentration at half of the fitted maximal effect.
Assay [3] deals with Retinal dehydrogenase 2 (Homo sapiens) (UniProt O94788). As to the kind of experiment: qHTS for Inhibitors of the Aldehyde Dehydrogenase Family (ALDH1A2) Confirmation screens (AID 2061314; further: potency means the concentration at half of the fitted maximal effect; nearly all actives have a fitted effect of over 65% in size). (In general: Quantitative high-throughput screening tests each substance at several concentrations.)
The target of assay [4] is Retinaldehyde dehydrogenase 3 (Homo sapiens) (UniProt P47895). The assay is described as follows: qHTS for Inhibitors of the Aldehyde Dehydrogenase Family (ALDH1A3) Primary screen (AID 2061315).

Consider `COc1ccc(-c2nc(-c3cccc(C(=O)O)c3)no2)cc1`, for which the Potency result in assay [1] is “inactive”.
Take `CNC(=O)c1ccccc1Nc1cc(Nc2ccc(N3CCOCC3)cc2OC)ncc1C(F)(F)F`: in assay [1], the Potency entry is “inactive”. The Potency in assay [2] is 3.57 µM (active).
On to `Oc1cccc2cc(NCc3ccccc3F)cnc12`, for which the Potency entry in assay [1] and in assay [4] was “inactive” each time. The Potency was 7.12 µM (active) in assay [2] and 15.9 µM (active) in assay [3].
For `O=C1c2ccccc2C(=O)c2cc(S(=O)(=O)Nc3cccc4cccnc34)ccc21`, in assay [1], the Potency entry is “inactive”. Moreover, the Potency in assay [2] is 15.9 µM (active).
Turning to `Cc1ccc(-c2ccc(=O)n(CC(=O)NCCc3ccccc3)n2)cc1`, the Potency result in assay [1] and in assay [4] was “inactive” in each case. Besides, the Potency in assay [2] is 0.447 µM (active); in assay [3] it was 11.2 µM (active).
For `CC(CN1c2ccccc2Sc2ccc(S(=O)(=O)N(C)C)cc21)N(C)C` (stereo not drawn), in assay [1], the Potency result was “inactive”.
Still for that read-out and setting: the same measure for `O=C(O)c1ccc(-c2noc(-c3ccc(Cl)cc3)n2)cc1`: “inactive”.
With `C/C(=C\c1ccc2c(c1)OCO2)C1Nc2cccc3cccc(c23)N1`, the Potency result in assay [1] was “inactive”. For the same molecule, the Potency in assay [2] was 2.83 µM (active).
`CCC(=O)NC(c1cc(Cl)c2ccccc2c1O)C(C)C` (stereo not drawn): the Potency entry in assay [1] is “inactive”. In addition, the values for the Potency in assay [2] and in assay [3] were 12.7 µM (active) and 28.3 µM (active), respectively.
On to `CNc1ncc(-c2cccc3ccccc23)o1`, for which the Potency result in assay [1] and in assay [4] was “inactive” each time. The Potency is 25.2 µM (active) in assay [2] and 10.1 µM (active) in assay [3].
For `c1csc(CNc2ccc(N3CCCCC3)cc2)c1`, the Potency entry in assay [1] was “inactive”. Further, in assay [2], the Potency was 20.1 µM (active).
As for `O=C(O)c1cccc(-c2noc(-c3cccc(F)c3)n2)c1`, the Potency result in assay [1] was “inactive”.
As to `COc1cncc(NC(=O)c2cccs2)c1`, in assay [1], the Potency result was “inactive”. The Potency in assay [2] was 11.3 µM (active).
For `NC(=O)C1CCN(c2ncc(-c3ccc4c(c3)OCCCO4)s2)CC1`, the Potency result in assay [1], in assay [2] and in assay [4] was “inactive” in each case. The Potency in assay [3] was 3.57 µM (active).
